In the library only some 0.43% were active in any assay of this set; here they are far more common.
GLA inh pH 4.5: alpha-galactosidase A (human) inhibition, pH 4.5; activity change, negative = inhibition, % at 105 µM; purified enzyme, 4-MU-alpha-Gal fluorescence, pH 4.5; 230,000 tested, under 10 active; AID 1467
GAA glycogen mod: inhibitors or activators of human alpha-glucosidase glycogen cleavage; 300,000 compounds, 0.38% hits; P10253; Potency, µM (titrated, usually from 76.4 µM), most hits filed as inhibitors; recombinant GAA, glycogen substrate, Amplex Red glucose oxidase fluorescence; AID 2100;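 note: the screen sought inhibitors and activators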
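Recombinant human enzyme (4 nM); glycogen substrate; 37 C, 40 min, pH 5.0. Readout: coupled glucose oxidase/Amplex Red fluorescence.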
GAA inhib: blocks human lysosomal alpha-glucosidase | 200,000 compounds, 0.005% hits | Potency, µM (highest dose often 76.9 µM), usual class: inhibitors | purified human GAA, 4-MU-alpha-glucoside fluorescence | P10253
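AC50 values come from Hill fits of compound titrations (up to 77 uM) against 4 nM human enzyme. Substrate 4-methylumbelliferyl-alpha-D-pyranoside at 400 uM, pH 5.0 citrate buffer, 20 min room temperature; fluorescence Ex 365/Em 440 after alkaline stop.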
N370S GC mod: inhibits or activates N370S mutant glucocerebrosidase. P04062. N370S GC spleen homogenate, 4MU-glucoside fluorescence. Potency, µM (doses to about 59.4 µM), usual class: inhibitors. 330,000 compounds, 0.092% hits
aGal spleen mod: inhibitors or activators of human alpha-galactosidase in spleen homogenate | P06280 | human spleen homogenate, 4MU-alpha-Gal fluorescence, 40 min | Potency, µM (doses to about 80 µM), actives largely listed as inhibitors | 240,000 compounds, 0.008% hits | AID 2107
Target sequence (P06280 32-429 limits assumed): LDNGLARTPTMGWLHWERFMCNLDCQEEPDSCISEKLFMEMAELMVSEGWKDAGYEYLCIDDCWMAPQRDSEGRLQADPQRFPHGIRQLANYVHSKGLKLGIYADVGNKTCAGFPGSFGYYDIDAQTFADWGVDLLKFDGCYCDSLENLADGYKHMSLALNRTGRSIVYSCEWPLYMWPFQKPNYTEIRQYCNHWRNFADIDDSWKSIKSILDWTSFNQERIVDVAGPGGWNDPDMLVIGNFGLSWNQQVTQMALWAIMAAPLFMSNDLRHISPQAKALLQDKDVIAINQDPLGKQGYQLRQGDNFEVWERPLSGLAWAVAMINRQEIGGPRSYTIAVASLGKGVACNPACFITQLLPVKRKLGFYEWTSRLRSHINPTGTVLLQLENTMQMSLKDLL
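Human spleen homogenate (1 ug) was the enzyme source, with 4-methylumbelliferyl-alpha-D-galactopyranoside (1 mM final) in pH 5.0 citrate buffer with 0.01% Tween-20. Compounds were titrated; after 40 min at 37C, NaOH/glycine stop, 4-MU fluorescence read; AC50 from Hill fits.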
aGlu spleen mod: lysosomal alpha-glucosidase (human) modulation; P10253; human spleen homogenate, 4-MU-alpha-glucoside fluorescence; Potency, µM (series often up to 79.9 µM), most hits filed as inhibitors; 240,000 compounds, 0.006% hits; AID 2112
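Human spleen homogenate (1 ug) incubated with compounds and 1 mM 4-methylumbelliferyl-alpha-D-glucopyranoside in pH 5.0 citrate/phosphate buffer, 37 C, 40 min. Stopped at pH 10; 4-MU fluorescence (Ex 365/Em 440 nm); AC50 by Hill fit.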
Each line names hits and unclear results; the compound was inactive in the other large screens; ! = repeats disagree. Calls come from the whole dose curve; as a rule, active = well fitted curve in the direction sought with a large enough effect; inconclusive = small, poorly fitted or top-dose-only effect, or another doubt; inactive = no such curve, though single readings can be large; an effect the other way counts as inactive or inconclusive.

CN1CCC(=O)N(CCN=[N+]=[N-])CC1	GAA glycogen mod 50.1µM (no result: GLA inh pH 4.5, GAA inhib, aGal spleen mod, aGlu spleen mod)
OCCCc1ccc(O)c(O)c1	GAA glycogen mod 35.5µM (no result: GAA inhib)
O=C(Nc1ccc(COc2ccccc2)cc1)Oc1ccccc1N1CCOCC1	GAA glycogen mod 3.98µM
c1ccc2c(c1)Nc1ccccc1S2	GAA glycogen mod 18µM
COc1cc2c3cc1Oc1c(OC)c(OC)cc4c1[C@@H](Cc1ccc(OC(=O)c5ccc([N+](=O)[O-])cc5)c(c1)Oc1ccc(cc1)C[C@@H]3N(C)CC2)N(C)CC4	N370S GC mod inconclusive (no result: GLA inh pH 4.5, GAA glycogen mod, GAA inhib)
O=c1c2ccccc2[se]n1-c1ccccc1	N370S GC mod 22.4µM!
CCCCCCCCCCCC[N+](C)(C)CCOc1ccccc1	N370S GC mod 4.47µM (no result: GLA inh pH 4.5, GAA glycogen mod, GAA inhib)
CC(C)[C@H](CO)Nc1nc(Nc2cccc(Cl)c2)c2ncn(C(C)C)c2n1	N370S GC mod inconclusive (no result: GAA glycogen mod, GAA inhib)
CC1(C)N(O)C2CCCCC2N1O (stereo not drawn)	none
NC1CCCC[C@@H]1N (stereo partly drawn)	none (no result: GLA inh pH 4.5, GAA glycogen mod, GAA inhib)
O=C(NC1(C(F)(F)F)Oc2ccccc2O1)N1CCC2(CC1)OCCO2	GAA glycogen mod 5.62µM
Cc1cc(C(=O)CS(=O)(=O)c2ccc(F)cc2)cc(C)c1OC(=O)N(C)C	aGal spleen mod 28µM, aGlu spleen mod inconclusive
CCOc1cc(-c2nc3c(C)cccn3c2NCC2CCCO2)ccc1O (stereo not drawn)	GAA glycogen mod 35.5µM
CC(C)c1cc2c(c(O)c1O)[C@@]1(C(=O)O)CCCC(C)(C)[C@@H]1CC2	none (no result: GAA glycogen mod, GAA inhib)
COc1cc2c(c(OC)c1OC)-c1ccc(OC)c(=O)cc1[C@H](NC(C)=O)CC2	none (no result: GAA glycogen mod, GAA inhib)
CCCCCOC(=O)c1ccccc1C(=O)OCCCCC	none (no result: GLA inh pH 4.5, GAA glycogen mod, GAA inhib)
Oc1ccc(/C=N/NP(=S)(c2ccccc2)c2ccccc2)c(O)c1O	GAA glycogen mod 16µM, GAA inhib inconclusive (no result: N370S GC mod)
Oc1cc2c(cc1O)[C@H]1c3ccccc3CN[C@@H]1CC2	GAA glycogen mod 2.5µM
C[C@@H]1O[C@@H](O[C@H]2CC[C@@H](O[C@H]3[C@H](O)C[C@H](c4ccc5c(c4O)C(=O)C4=C(C5=O)[C@@]5(O)C(=O)C[C@](C)(O[C@H]6CC[C@H](O[C@H]7C=CC(=O)[C@H](C)O7)[C@H](C)O6)C[C@@]5(O)C=C4)O[C@@H]3C)O[C@H]2C)C=CC1=O	none (no result: GLA inh pH 4.5, GAA glycogen mod, GAA inhib)
CCOC(=O)c1c(C)n(CCN2CCN(C)CC2)c2ccc(OC)cc12	none
O=C(N/N=C1/CN2CCC1CC2)c1cc2ccccc2cc1O	GAA glycogen mod 35.5µM
NC1CCCC[C@H]1N (stereo partly drawn)	none (no result: GLA inh pH 4.5, GAA glycogen mod, GAA inhib)
CCCN1CCc2cc(O)cc3c2C1Cc1ccc(O)c(O)c1-3 (stereo not drawn)	none (no result: GAA glycogen mod, GAA inhib)
Oc1ccc(CC2CC3CCN2CC3)cc1O (stereo not drawn)	GAA glycogen mod 3.52µM
CCOC(=O)C1(CCOc2ccccc2)CCN(Cc2cnc(SC)nc2)CC1	N370S GC mod 20µM
Oc1ccccc1/C=N/NP(=S)(c1ccccc1)c1ccccc1	none
O=C(Nc1cccc(C(=O)Nc2cc(C(=O)Nc3ccc([S+](=O)([O-])[O-])c4cc([S+](=O)([O-])[O-])cc(SOOO)c34)ccc2F)c1)Nc1cccc(C(=O)Nc2cc(C(=O)Nc3ccc([S+](=O)([O-])[O-])c4cc([S+](=O)([O-])[O-])cc([S+](=O)([O-])[O-])c34)ccc2F)c1	none (no result: GLA inh pH 4.5, GAA glycogen mod, GAA inhib)
CCCC/C(C)=C/[C@@H](NP(=O)(c1ccccc1)c1ccccc1)c1ccccc1	GAA glycogen mod 1.26µM, GAA inhib inconclusive
Cc1ccc2nc3sc(=O)sc3nc2c1	none (no result: GLA inh pH 4.5, GAA glycogen mod, GAA inhib)
CCCCC/C=C\C/C=C\C/C=C\C/C=C\CCCC(=O)NCc1ccoc1	none (no result: GAA glycogen mod, GAA inhib)
CN(C)C(=O)Oc1c(Cl)cc(Cl)c2ccccc12	none
CC1CN(O)C2CCc3c(no[n+]3[O-])C12O (stereo not drawn)	GAA glycogen mod 8.84µM
CN1CC(C(=O)c2ccc(Cl)cc2)C(c2ccc(N(C)C)cc2)C1 (stereo not drawn)	GAA inhib inconclusive
COc1ccc2c(c1)c(CCN1CCOCC1)c(C)n2C(=O)c1cccc(Cl)c1Cl	N370S GC mod 12.6µM (no result: GAA glycogen mod, GAA inhib)
C=CCN1CCc2cccc3c2[C@H]1Cc1ccc(O)c(O)c1-3	GAA glycogen mod 6.3µM (no result: GLA inh pH 4.5, GAA inhib, aGal spleen mod, aGlu spleen mod)
Cc1cccn2c(NCC3CCCO3)c(C(C)C)nc12 (stereo not drawn)	GAA glycogen mod inconclusive
C[C@]12CC[C@@H]3c4ccc(O)c(O)c4CC[C@H]3[C@@H]1CC[C@@H]2O	GAA glycogen mod 8.84µM
O=[N+]([O-])c1cc(Cl)c(Cl)c(Cl)c1	none (no result: GLA inh pH 4.5, GAA glycogen mod, GAA inhib)
